HT1080-NT tox – kills 2HG-producing HT-1080-NT fibrosarcoma cells | HT-1080-NT fibrosarcoma viability, CellTiter-Glo ATP luminescence, 48 h | Potency, µM (series often up to 46.1 µM), for the others: at the top dose activity, negative = less viability, usual class: cytotoxic | actives 1.6% (n = 360,000) | AID 686970;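 further: NT is the 2HG producing partner of a matched IDH1 knockdown line; 0% = DMSO-treated cells and -100% = media-only wells without cells; nearly all actives have a fitted effect of over 55% in size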
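Toxicity toward the 2HG-producing NT line was scored as %Activity, normalised to DMSO and no-cell wells, from CellTiter-Glo luminescence after 48 hours' treatment.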
KB-V1 cytotox – kills drug-selected multidrug resistant KB-V1 cells; actives 3.4% (n = 400,000); Potency, µM (titrated, usually from 46.1 µM), hits mostly cytotoxic; AID 1347076; KB-V1 MDR cells viability, CellTiter-Glo, 72 h; further: on the % scale 0 is the no-effect control and ±100 the full control effect; nearly all actives have a fitted effect of over 60% in size
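Cytotoxicity via CellTiter-Glo luminescence after 72 h compound exposure at 37 degrees C. Cells: drug-selected KB-V1 line, DMEM phenol-red free plus 10% FBS. Compounds tested at multiple concentrations; normalized data fitted to concentration-effect curves.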
HT1080 IDH1KD tx – toxicity to HT-1080 IDH1 knockdown cells (counter line). HT-1080 IDH1 knockdown viability, ATP luminescence, 48 h. actives 2% (n = 360,000). Potency, µM (doses to about 46.1 µM), for the others: at the highest dose activity, negative = toxicity, most hits filed as cytotoxic;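 further: 0% = DMSO wells and -100% = cell-free medium wells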
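After a 2 h attachment period, IDH1KD HT-1080 cells took pin-transferred compound for 48 h at 37 °C; ATP-based luminescence after 10 min room-temperature reagent incubation reported viability.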
MCF10A rereplic – inducers of DNA re-replication in MCF 10A breast cells | actives 2.9% (n = 350,000) | MCF 10A DNA re-replication, Hoechst nuclear intensity, 48 h | Potency, µM (doses to about 46.1 µM), for the others: at the top dose activity, positive = re-replication, actives largely listed as activators; further: % of control where 0% means no effect; nearly all actives have a fitted effect of over 50% in size
SW480 rerep – inducers of DNA re-replication in SW480 colon cancer cells. AID 624297. SW480 DNA re-replication, Hoechst DNA content imaging, 48 h. actives 1.8% (n = 340,000). Potency, µM (series often up to 46.1 µM), for inactives: at the top dose re-replication activation, usual class: activators; further: % of control where 0% means no effect; nearly all actives have a fitted effect of over 55% in size
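Cells (250 per well) received 23 nL compound or DMSO by pin tool and were kept 48 hr at 37 C, 5% CO2. Nuclei were then stained with Hoechst for 40 min and scanned for DNA content.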
KB-3-1 cytotox – KB-3-1 parental cell cytotoxicity; KB-3-1 viability, CellTiter-Glo ATP luminescence, 72 h; Potency, µM (top dose mostly 46.1 µM), hits mostly cytotoxic; actives 1.4% (n = 400,000); further: on the % scale 0 is the no-effect control and ±100 the full control effect; nearly all actives have a fitted effect of over 60% in size
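KB-3-1 parental drug-naive adenocarcinoma cells in DMEM/10% FBS, incubated 72 h at 37 C with pin-transferred compounds across a concentration series. Viability by CellTiter-Glo luminescence; concentration-response curves fitted after normalization.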
The depositor's hits bear a star; i = inactive; ? = inconclusive; / = not tested or not shown; ! = not confirmed by another sample. Rows were chosen to be rich in hits. Some 7.9% of all compounds tested hit in one or more screens of this group. The call rests on the fitted dose curve; in most records, active means well fitted curve in the direction sought with a large enough effect; inconclusive means small, poorly fitted or top-dose-only effect, or another doubt; inactive means no such curve, though single readings can be large; an effect the other way counts as inactive or inconclusive. Potency means the concentration at half of the fitted maximal effect.

SMILES | HT1080-NT tox | KB-V1 cytotox | HT1080 IDH1KD tx | MCF10A rereplic | SW480 rerep | KB-3-1 cytotox
Cc1cc(C)cc(NC(=O)Nc2ccc(-n3ccc(C(F)(F)F)n3)cc2)c1 | 21µM* | i | 23µM* | 21µM* | ? | i
CN1CCN(CCCNC(=O)c2ccc(/C=C3/Sc4ccccc4N(Cc4cccc(Cl)c4)C3=O)cc2)CC1 | 28% | ? | -26% | ? | ? | i
CCOc1ccc(NC(=O)N2CC3CCCN3c3ccccc32)cc1 (centres undefined) | / | i | / | / | / | i
Clc1cccc[n+]1CCc1ccccc1 | / | i | / | / | / | i
CN(Cc1ccccc1)CC(O)CN(C)Cc1ccccc1 | -2% | ? | -2% | 5% | -6% | ?
CCc1ccc(C2c3c(-c4ccccc4O)n[nH]c3C(=O)N2Cc2ccncc2)cc1 (centres undefined) | / | i | / | / | / | ?
CCOc1ccccc1C1CC(=O)Nc2cc(OC)c(OC)c(OC)c21 (centres undefined) | 8% | ? | 13% | 21% | -4% | i
CC1CCCN(S(=O)(=O)c2ccc(S(=O)(=O)NC(C)c3cccs3)cc2)C1 (centres undefined) | -17% | 16µM* | -1% | 1% | -4% | i
c1ccc(Nc2nc(N3CCCCC3)nc(N3CCNCC3)n2)cc1 | ? | 21µM* | ? | -2% | -3% | i
C/C(Cn1nnc([N+](=O)[O-])n1)=N\NC(=O)c1ccc(O)cc1O | 23µM* | i | 18µM* | 4% | 13% | i
COc1ccc2c(c1)c(C)cc[n+]2Cc1ccccc1 | 15µM* | i | 23µM* | 0% | -12% | 8.2µM*
CCN(CC)CCCNC(=O)CSc1nc2nc(C)c(Cc3c(F)cccc3Cl)c(C)n2n1 | / | i | / | / | / | i
O=C(NCC1CCCO1)C1c2ccccc2C(=O)N1C1CCCCCCC1 (centres undefined) | 4% | 7.3µM* | 11% | 17% | 9% | i
CC(C)(C)C1CCc2c(sc(NC(=O)c3cccc(Cl)c3)c2C(N)=O)C1 (centres undefined) | / | i | / | / | / | i
CCCC(C)C(=O)Nc1nc(C)c(-c2csc(Nc3ccc(Cl)cc3)n2)s1 (centres undefined) | 0% | i | -8% | 0% | ? | 8.2µM*
O=CC1=C(c2ccccc2)Oc2ccccc2O1 | ? | ? | 16µM* | ? | ? | ?
CCc1nn(CCCC(=O)NCc2ccc(OC(C)C)cc2)c(=O)c2cc3occc3n12 | 12µM* | ? | 10µM* | ? | ? | 7.3µM*
Cc1ccc(C(NC(=O)C2CCN(CCOc3ccc(Cl)cc3)CC2)c2ccccn2)cc1 (centres undefined) | ? | i | ? | / | / | i
Oc1ccccc1N=Nc1ccccc1O | ? | ? | ? | 19% | ? | 7.3µM*
NC(=NCCCCCCN=C(N)/N=C(\N)Nc1ccc(Cl)cc1)/N=C(\N)Nc1ccc(Cl)cc1 | 15µM*! | ? | 18µM*! | ? | 1.3µM*! | ?
CC(C)Oc1ccc(CNC(=O)CCCN2C(=O)c3cccnc3Oc3ccc(Cl)cc32)cc1 | / | i | / | / | / | i
Oc1ccc(/C=N/Nc2nc(-c3cccnc3)nc3ccccc23)c(O)c1 | ? | i | ? | ? | ? | i
CC(=O)Oc1ccc(Cn2c(C)c(C(=O)NCc3ccc4c(c3)OCCO4)sc2=O)cc1 | -17% | ? | -16% | / | / | i
CCc1cccc(N2C(=O)CSC23C(=O)N(Cc2ccccc2F)c2ccccc23)c1 (centres undefined) | / | 15µM* | / | / | / | 21µM*
O=C(N/C=N/OCc1cccc(C(F)(F)F)c1)N1OC[C@@H]2COc3ccc4ccccc4c3[C@@H]21 | -3% | 16µM* | -7% | -3% | 2% | ?
SMILES | HT1080-NT tox | KB-V1 cytotox | HT1080 IDH1KD tx | MCF10A rereplic | SW480 rerep | KB-3-1 cytotox
N#CC(C(=O)NCCc1ccccc1)c1nc2ccccc2nc1N1CCCCC1 (centres undefined) | -1% | i | -2% | 21µM* | ? | i
Cc1ccc2cc(CN(Cc3ccco3)C(=O)C3CCCCC3)c(=O)[nH]c2c1C | 8% | i | 19% | 1% | -3% | i
CC(=O)NC(Cc1cccc(C)c1)C(=O)NC1CCN(c2ncccc2[N+](=O)[O-])CC1 (centres undefined) | 4% | 15µM* | 0% | -4% | -3% | i
O=C(/C=C/[C@H]1O[C@@H](n2ccc(=O)[nH]c2=O)[C@H](O)[C@@H]1O)N1CCN(Cc2ccc(F)cc2)CC1 | 7% | i | 6% | / | / | i
C/C(=N\NC(=O)c1cc(C2CC2)nc2ccccc12)c1ccc(O)cc1O | ? | i | 4.6µM* | 14% | 1.5µM* | ?
CCCNC(=O)c1ccc2c(c1)ncn2-c1ccccc1OC | 26% | i | 22% | 3% | -6% | i
NC(=O)CSc1nnc(-c2ccc3c(c2)OCO3)o1 | -1% | i | -10% | -12% | -19% | i
O=C(NNC(=O)c1cccnc1SCc1cccc([N+](=O)[O-])c1)c1ccc(F)cc1 | -18% | 16µM* | -11% | 10% | 2% | ?
Cc1cccc(COC[C@H](Cc2ccccc2)N2CCN(C(=O)c3cccc(Cl)c3)CCC2=O)c1 | -30% | 18µM* | ? | / | / | ?
Cc1ccc2sc(N(CCN(C)C)C(=O)c3ccc4ccccc4c3)nc2c1C | -1% | i | 0% | 17% | ? | ?
Cc1ccccc1NC(=S)NCc1ccc2[nH]c3c(c2c1)CCCC3 | -16% | i | -5% | 6.5µM* | ? | i

Source: PubChem BioAssay (National Center for Advancing Translational Sciences (NCATS))
